Source: PubChem BioAssay
mHTT CaM bind = mutant huntingtin-calmodulin interaction inhibitors – biochemical, AlphaScreen, primary screen; inhibition, % at 15 µM; AID 1671202, 2021; actives 3.6% (n = 190,000); P42858; AlphaScreen His-mHTT/GST-CaM binding, luminescence;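 further: 0% = both proteins with DMSO and 100% = one protein alone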
Pf apPOL inh = Pf-apPOL inhibitors, biochemical, fluorescence; inhibition, % at 10 µM; AID 1794808, 2022; Plasmodium falciparum apicoplast DNA polymerase (apPOL); Recombinant Pf-apPOL, molecular beacon fluorescence, 1.5 h; actives 0.25% (n = 210,000)
An asterisk follows results filed as active; . = no result shown; ! = not active in a repeat. Hits are enriched below; roughly 3.6% of the tested compounds scored in any of these assays. No stated cut-off is given here; in the data, active means inhibition above about 50%; inactive means the rest.

SMILES	mHTT CaM bind	Pf apPOL inh
Cc1ccccc1NC(=O)NCCC1CCN(S(=O)(=O)c2ccccc2)CC1	35.5	1.4
CCCNC(=O)c1cc(N2CCCC(C)C2)nc2ccccc12 (centres undefined)	-28.8	-0.8
O=C1/C(=C/c2c[nH]c3ccccc23)CC/C1=C\c1c[nH]c2ccccc12	98.0*	-3.3
N#CC1=C2NC(=O)c3c(sc4c3CCCCC4)N2C2=C(C(=O)CCC2)C1c1cccnc1 (centres undefined)	37.0	-0.4
COc1ccc(S(=O)(=O)Nc2nc(O)c(C3=c4cc([N+](=O)[O-])ccc4=NC3=O)s2)cc1	31.0	-6.7
CCN1CCN(Cc2c(O)ccc3c2OC(=Cc2cc(Cl)cc4c2OCOC4)C3=O)CC1	54.9*	8.4
O=C(c1cc2ccccc2[nH]1)N1CCC2(CC1)NC(=O)N(Cc1ccc(F)cc1)C2=O	70.2*	-3.4
COc1cc(C2Oc3ccccc3C=C2[N+](=O)[O-])ccc1OCc1ccccc1 (centres undefined)	37.0	-3.1
Cn1cccc1CN(C(=O)COc1ccccc1F)C1CC1	-2.4	-8.4
CC1=NN(c2ccccc2)C(=O)/C1=C/c1ccc2c(c1)OCO2	8.0	3.7
CC(C)C1C(=O)N(Cc2cn(CCC3OCCO3)nn2)CCS(=O)(=O)N1Cc1ccc(-c2cccc(CO)c2)cc1 (centres undefined)	44.8	-5.4
CC(=NOc1nc(-c2ccccc2)ns1)c1cccs1	.	-1.3
CCC1CN2C=NC(N3CCN(C(=O)c4ccc(Cl)s4)CC3)=CC2=N1 (centres undefined)	-2.4	3.5
O=C(NCc1ccc(Cl)cc1)C1CCN(c2cncnc2N2CCCC2)CC1	70.1*	-4.4
O=C1Nc2ccccc2C12CCN(S(=O)(=O)c1cccc(Cl)c1)C2 (centres undefined)	76.8*	-1.2
COc1ccc(C(Nc2cccc(C)n2)c2ccc3cccnc3c2O)cc1 (centres undefined)	100.0*	3.4
NC(=O)c1oc2ccccc2c1NC(=O)C12CC3CC(CC(C3)C1)C2	100.2*	5.5
Cc1ccc(N2CCN(C(=O)c3cccc4[nH]cc(CN5CCCC5)c34)CC2)cc1	78.2*	-4.1
CC(=O)C1=C(C)NC(SCC(=O)c2cccc([N+](=O)[O-])c2)=C(C#N)C1c1cccc(C)c1 (centres undefined)	61.9*	-11.3
CCc1ccc(C(C)NC(=O)c2ccccn2)cc1 (centres undefined)	-0.8	-11.4
Cc1cccc(NC(=O)c2cccs2)n1	.	-0.2
Cc1ccc(NC(=O)C2CCCN(c3nnc4cccc(C)n34)C2)cc1F (centres undefined)	52.7*	-3.2
CC(C)CN1CCn2cc(C(=O)N3CCN(c4ccccc4)CC3)nc2C1	57.7*	-6.1
O=C(CN1CCOCC1)Nc1sc2c(c1C(=O)Nc1ccc(Cl)cc1)CCC2	0.5	0.1
O=C(C1CCCC1)N1CCc2nc3cc(-c4ccccc4)[nH]n3c(=O)c2C1	10.8	1.3
SMILES	mHTT CaM bind	Pf apPOL inh
CC(=O)Nc1ccc(S(=O)(=O)Nc2ccc(S(=O)(=O)Nc3ccccc3)cc2)cc1	4.3	3.6
O=[N+]([O-])c1cc([N+](=O)[O-])c2cccnc2c1Nc1ccc(O)cc1	75.0*	-0.2
Cc1ccc(-c2noc(Cn3ccnc3)n2)cc1	1.4	-1.6
COc1ccc(C(=O)Nc2nc3ccc(C)cc3s2)cc1OC	51.0*!	1.7
CCn1ncc(Br)c1C(=O)Nc1ccc(N(C)C)cc1	56.0*	-6.8
COc1cccc(CC(=O)N2CCC3(CC2)Nc2cc(OC)ccc2-n2cccc23)c1	91.7*	-5.7
CCc1cc(-c2[nH]ncc2-c2ccc(F)cc2)c(O)cc1OC	74.0*	9.1
O=c1[nH]c2ccccc2n1CCCSc1nc2ccccc2o1	51.0*	-4.8
COc1ccc(N2CC(c3nnc(NC(=O)c4ccc(F)cc4)o3)CC2=O)cc1 (centres undefined)	25.6	-1.9
CCC(=O)N1CCC(Oc2ccccc2)CC1	7.5	-1.8
CCOc1cccc2cc(-c3csc(NC(=O)c4ccc([N+](=O)[O-])o4)n3)oc12	-6.2	-3.5
CC(CCC(=O)N=Nc1c(O)[nH]c2ccc(Cl)cc12)C1CCC2C3C(O)CC4CC(O)CCC4(C)C3CCC12C (centres undefined)	43.2	0.9
COc1ccc(C(=O)CSc2nnc(-c3ccco3)c(-c3ccco3)n2)cc1	95.0*	-1.5
COc1cccc(CNC(=O)c2cc3c(n2C)CCN(Cc2ccc(F)cc2)C3)c1OC	25.1	-8.4
C[C@H](c1ccccc1)N1C[C@@H](COCc2ccccc2)Oc2cc(N3CCC[C@@H]3CO)ccc2S1(=O)=O	68.3*	-3.7
CCC(Sc1nc2n[nH]c(C)c2c(=N)n1-c1cccc(Cl)c1)C(=O)N(CC)CC (centres undefined)	35.0	-3.7
O=C1CSC(=O)N1CNc1cccc(Br)c1	5.0	-1.7
Cc1cccc(CNC(=O)CCC(=O)N2CC3CCCN3c3ccccc32)c1 (centres undefined)	40.6	-6.6
Cc1nc(C(=O)NCc2n[nH]c(=O)c3ccccc23)cs1	-5.5	11.3
O=C1C(=Cc2cccc([N+](=O)[O-])c2)Oc2cc(O)ccc21	11.6	-2.1
C=CCOc1ccc(C(=O)Nc2ccccn2)cc1	-6.7	-5.4
COc1ccc(C(NC(=O)CC(C)C)c2ccc3cccnc3c2O)cc1OC (centres undefined)	24.0	-8.8
O=S(=O)(Nc1cccc2cccnc12)c1ccccc1	73.9*	-19.3
CN(C)c1ccc(NC(=O)c2ccc(Cl)cc2)cc1	-0.9	7.1
CCN1c2cc(C)ccc2-n2cccc2C12CCN(C(=O)NCc1ccccc1)CC2	81.0*	-1.0
SMILES	mHTT CaM bind	Pf apPOL inh
O=c1cc(N2CCOCC2)[nH]n1-c1ccc([N+](=O)[O-])cc1	37.0	7.3
CC1CCCC(NC(=O)C(Cc2ccccc2)NS(=O)(=O)c2ccc(Cl)cc2)C1C (centres undefined)	-10.0	-0.8
COc1ccc(N2COc3ccc4c(c3C2)OC(=Cc2ccc(OC)c(OC)c2)C4=O)cc1	31.3	4.8
Cc1cccc(C)c1NC(=O)CN1C(=O)c2ccc([N+](=O)[O-])cc2C1=O	0.0	-0.1
N=C1S/C(=C\c2ccc(-c3ccc4c(c3)COC4=O)o2)C(=O)N1c1nccs1	41.0	-7.3
Cc1nc2c(C(=O)NCc3ccccc3)cnn2c(C)c1Cc1ccccc1F	21.0	-10.4
O=C(c1ccccn1)N1CCc2[nH]nc(-c3ccccc3)c2C1	-3.7	-10.4
COc1ccc(C2N(c3ccc(OC)c(Cl)c3)C(=O)C3CCCN32)cc1 (centres undefined)	-3.3	-4.2
CCOc1ccc(/C=c2\sc3nc(=O)c(-c4ccccc4)nn3c2=O)cc1OC	7.0	-6.9
COc1ccc(C)cc1NC(=O)c1ccc(C)cc1Cl	-31.3	-2.1
Cc1cc(OCC(=O)Nc2ccc(C)c(C)c2)nc(N2CCCC2)n1	9.7	-2.5
COc1cc(Cl)c(/C=C2\C(=O)Nc3ccc(Br)cc32)cc1OC	42.0	-53.1
COc1ccc(/C=C2/N=C(c3ccc(Cl)c(Cl)c3)OC2=O)c(OC)c1	5.0	-4.4
COc1cccc(CNC(=O)C2CCCN(c3nnc4ccc(Cl)cn34)C2)c1 (centres undefined)	4.5	-2.9
O=C(CSc1cn(Cc2ccccc2Cl)c2ccccc12)Nc1ccc2c(c1)OCO2	34.0	-7.2
COc1ccc(O)c(C(=O)CC(=O)c2cccc(C)c2)c1	59.3*	-0.7
CCCN=Cc1c(CCC)[nH]n(-c2nc3ccccc3s2)c1=O	3.0	-6.6
CC(Cc1cccs1)NC(=O)c1ccc2nsnc2c1 (centres undefined)	-5.1	-2.6
